System: Plasmodium falciparum
Experiment: GSK_TCMDC: Inhibition of Plasmodium falciparum 3D7 in whole red blood cells, using parasite LDH activity as an index of growth. Test compounds present at 2uM
Assay type: functional

SMILES	Inhibition
CS(=O)(=O)NCCCNCc1ccc(-c2ccc(-c3nc4cc(C(F)(F)F)ccc4[nH]3)s2)cc1.O=C(O)C(F)(F)F	99%
Cc1cc(=NN=Cc2ccc(Cl)cc2)c2cc(F)ccc2[nH]1	100%
CCOc1ccc(Nc2ccc3nonc3c2S(=O)(=O)Nc2ccc(OCC)cc2)cc1	100%

System: Plasmodium falciparum
Experiment: GSK_TCMDC: Inhibition of Plasmodium falciparum Dd2 in whole red blood cells, using parasite LDH activity as an index of growth. Test compounds present at 2uM
Assay type: functional

SMILES	Inhibition
CCN(CC)/C(=N/C(=N)NCc1ccc(Cl)cc1)NCCCCCCN/C(=N\C(=N)NCc1ccc(Cl)cc1)N(CC)CC	100%
CN1CCC(c2csc3ccc(NC(=O)Nc4ccc(-c5ccncc5)c5ccccc45)cc23)CC1	71%
Cc1ccc(S(=O)(=O)N(CCCN2CCN(C)CC2)Cc2csc(-c3ccc(CNCc4ccccc4)cc3)n2)cc1.O=C(O)C(F)(F)F	90%
CCCCCCNC(=O)C1Cc2c([nH]c3ccccc23)C2(CCN(CCc3ccccc3)CC2)N1 (stereo not drawn)	34%
Cc1ccc2c(=O)n(C)c(=O)n(C)c2n1	0%
Cc1nc(NC(=N)N)nc2cc3c(cc12)CCC3.Cl	58%
FC(F)(F)c1ccc2[nH]c(-c3cccc(-c4cccc(CN5CCN(c6ccncc6)CC5)c4)c3)nc2c1.O=C(O)C(F)(F)F	99%
CN(C)CCN(C)Cc1nc(-c2ccc3c(Nc4ccc(Oc5ccccc5)cc4)ccnc3c2)cs1	100%
O=S(=O)(c1ccccc1C(F)(F)F)C1CC2CCC(C1)N2S(=O)(=O)c1ccc(Cl)c(C(F)(F)F)c1 (stereo not drawn)	99%
CS(=O)(=O)O.O=[N+]([O-])c1ccc(CNCCCCCCNCc2ccc([N+](=O)[O-])c3ccccc23)c2ccccc12	98%
COc1ccc(OC)c(Cc2cnc3nc(N)nc(N)c3c2C)c1 [PIRITREXIM]	97%
CN1CCC(C(=O)Nc2ccc(-c3cccc(-c4nc5cc(F)ccc5[nH]4)c3)cc2)CC1	5%
CC(C)N1CCC(N(Cc2ccc(-c3ccc(C(F)(F)F)cc3)cc2)C(=O)Cn2c(CCc3cccc(F)c3F)nc(=O)c3cccnc32)CC1.O=C(O)C(O)C(O)C(=O)O	80%
CC(C)c1nc(N2CCN(C(=S)NCc3ccccc3)CC2)c(C#N)c2c1COC(C)(C)C2	100%
O=c1cc(NCCC(CNCc2cc3ccccc3o2)NCc2cc(Br)cc(Br)c2)[nH]c2ccccc12 (stereo not drawn)	94%
Cc1cccc2nc(-c3cccc(-c4ccc(C(=O)N5CCCCC5C(C)O)cc4)c3)[nH]c12 (stereo not drawn)	91%
O=C(Nc1cccc(CN2CCN(Cc3ccc(O)cc3)CC2)c1)c1cccc(C(F)(F)F)c1.O=C(O)C(F)(F)F	15%
Cc1[nH]n(-c2cccc(C(F)(F)F)c2)c(=O)c1-c1ccc(Cl)cc1	25%
CCc1c(C)nc2nc(Cc3cccc(F)c3)nn2c1N1CCN(c2ccccn2)CC1	98%
Cl.O=C(NC1CCC(CCN2CCc3ccc(-c4cnccn4)cc3CC2)CC1)c1cccc(-n2cccn2)c1 (stereo not drawn)	1%

SMILES	Inhibition
Cc1cccc2nc(-c3cccc(-c4ccc(NC(=O)C(C)C(=O)NC(C)C)cc4)c3)[nH]c12 (stereo not drawn)	26%
S=C(NCCN1CCOCC1)Nc1ccccc1	1%
Cc1cccnc1Nc1nc(-c2ccccn2)cs1	99%
CC(=O)Nc1ccc(CNC2Cc3ccc(-c4ccc(Cl)c(Cl)c4)cc3C2)cc1 (stereo not drawn)	7%
COc1cccc(NC(=O)Nc2ccc(C)c(-c3ccc(C(=O)Nc4ccncc4)cc3)c2)c1	64%
Cc1onc(-c2ccccc2)c1-c1nc(NC2CCCC(C)C2)no1 (stereo not drawn)	46%
CCCCOc1ccc(-c2nc3ccccc3[nH]2)cc1	82%
Nc1ncc(-c2cn[nH]c2)cc1-c1nc2ccc(F)cc2[nH]1	53%
Cl.O=C(Nc1cccc(Cl)c1Cl)N1CCc2cc3nccc(N4CCN5CCC[C@H]5C4)c3cc21	100%
Cn1cnc(CCNC(=O)c2ccc(-c3cccc(-c4nc5cc(C(F)(F)F)ccc5[nH]4)c3)cc2)c1	93%
CC(=O)Nc1ccc(Cl)c(Cl)c1	98%
COc1cccc(Nc2nccc(NCC(O)c3ccc(C(F)(F)F)cc3)n2)c1 (stereo not drawn)	28%
O=C(NCc1cccc(CN2CCOCC2)c1)c1cc(Br)cc(N2CCN(c3ccncc3)CC2)c1.O=C(O)C(F)(F)F	29%
Cc1c(C(=O)N2CCCC(C(F)(F)F)C2)sc2cccc(F)c12 (stereo not drawn)	89%
O=C(NC1CC1)c1ccc(Cn2c(SCc3cccc(Cl)c3)nc3ccccc3c2=O)cc1	70%
CCN(CCN(C)C)Cc1ccc(-c2ccc(NS(=O)(=O)c3cccc4cccnc34)cc2)cc1.O=C(O)C(F)(F)F	57%
CO/C(=C\C=C\c1cc2cc(Cl)c(Cl)cc2[nH]1)C(=O)NC1CC2CCCC(C1)N2C (stereo not drawn)	51%
CS(=O)(=O)NCCCNCc1ccc(-c2ccc(-c3nc4cc(C(F)(F)F)ccc4[nH]3)s2)cc1.O=C(O)C(F)(F)F	73%
Cc1cc(=NN=Cc2ccc(Cl)cc2)c2cc(F)ccc2[nH]1	98%
CCOc1ccc(Nc2ccc3nonc3c2S(=O)(=O)Nc2ccc(OCC)cc2)cc1	93%
